The text below walks through data of PMC7826789 (International Journal of Molecular Sciences, 2021).

For one assay, the system named is MAP2K5.
Consider `COc1cc(Nc2nccc(N3CCC(NC(=O)Nc4cc(C)ccc4C)C3)n2)cc(OC)c1OC` (stereo not shown) [GSK1379762], for which the Kinases covered result is “MAP2K5”.

Turning to `COc1cc2ncn(-c3cc(OCC4CCCO4)c(C(N)=O)s3)c2cc1OC` (stereo not shown) [GSK204607], the Kinases covered result is given as “MAP2K5”.

For the compound `COc1cc2nccc(Nc3ccc(OCc4ccc(NC(C)=O)cc4)cc3)c2cc1OC` [GW440135], the Kinases covered entry is given as “MAP2K5”.

Take `Cc1ccc(C(=O)Nc2ccc(Nc3ccnc4cc(-c5ccccn5)ccc34)cc2O)cc1` [GW440146]: the Kinases covered result is “MAP2K5”.

Another assay relates to MAPK10.
For `COC(=O)c1c(-c2ccccc2)c2cc(Br)ccc2c(=O)n1Cc1ccc(S(C)(=O)=O)cc1` [TPKI-100], the Kinases covered entry was “MAPK10”.

As for `O=C(O)/C=C/C(=O)O.OCCCNc1nccc(-c2c(-c3ccc(F)cc3)nn3cc(C(F)(F)F)ccc23)n1` [GW569293E], the Kinases covered entry is given as “MAPK10”.

Consider `Nc1nccc(-c2c(-c3ccc(F)cc3)ncn2C2CCN(Cc3ccccc3)CC2)n1` [SB-219980], for which the Kinases covered result is on record as “MAPK10”.

Consider `Fc1ccc(-c2nn3ccccc3c2-c2ccncc2)cc1` [GW434756X], for which the Kinases covered entry is given as “MAPK10”.

Take `CCc1nc(-c2cccc(C)c2)c(-c2ccncc2)s1` [TPKI-106]: the Kinases covered result was “MAPK10”.

For the compound `CCC(=O)c1c(-c2ccccc2)c2cc(Cl)ccc2c(=O)n1Cc1cc(S(C)(=O)=O)n(CC(N)=O)n1` [TPKI-105], the Kinases covered result is given as “MAPK10”.

The subject of a further assay is MAPK14.
In the case of `O=C(O)/C=C/C(=O)O.OCCCNc1nccc(-c2c(-c3ccc(F)cc3)nn3cc(C(F)(F)F)ccc23)n1` [GW569293E], the Kinases covered entry is on record as “MAPK14”.

Turning to `Nc1nccc(-c2c(-c3ccc(F)cc3)ncn2C2CCN(Cc3ccccc3)CC2)n1` [SB-219980], the Kinases covered result is given as “MAPK14”.

As for `CCc1ccc(Oc2nccc(-c3c(-c4ccc(F)cc4)ncn3C3CCNCC3)n2)cc1` [SB-242719], the Kinases covered result is recorded as “MAPK14”.

In the case of `Fc1ccc(-c2nn3ccccc3c2-c2ccncc2)cc1` [GW434756X], the Kinases covered entry is “MAPK14”.

Consider `COCCNC(=O)c1ccc(-c2cc(C(=O)NC3CC3)cc(F)c2C)cc1` [GW868318], for which the Kinases covered result is “MAPK14”.

With `CCc1nc(-c2cccc(C)c2)c(-c2ccncc2)s1` [TPKI-106], the Kinases covered result is given as “MAPK14”.

Regarding `O=c1[nH]c2cc(Nc3ccc(F)cc3F)ccc2n1CC1CCCCC1` [BI00601000], the Kinases covered entry is listed as “MAPK14”.

Consider `Cc1ccc(C(=O)NCC(N)=O)cc1-n1c(C)cc(OCc2ccc(F)cc2F)c(Br)c1=O` [PFE-PKIS 1], for which the Kinases covered result is “MAPK14”.

With `Cc1ccc(-n2nc(C(C)(C)C)cc2NC(=O)Nc2ccc(OCCN3CCOCC3)cc2)cc1` [BIRB0876BS], the Kinases covered result is on record as “MAPK14”.
